# Measurements: PubChem BioAssay AID434970 (Sanford-Burnham Center for Chemical Genomics, 2010)
# The whole screen tested about 11,000 compounds, of which about 310 (2.8%) were called active. Rule as the data show it: active = activity change below about -85%; inactive = the rest. The entries come from a sample that favours actives as a whole.
# System: intestinal alkaline phosphatase [Mus musculus]
# Assay: activators of mouse IAP, confirmation, biochemical, luminescence, single concentration (AID 434970)
# Conditions: purified mouse IAP, CDP-Star luminescence, 30 min, at 10 µM; activation factor: measured here: IAP activation factor, stronger effect = higher value; activity change, negative = activation: stronger effect = lower value
Compound,activation factor,"activity change, negative = activation"
Cc1nn(C)cc1CNC(=O)c1cccc(Br)c1,1.12,-11.8% (inactive)
CC(C)CCNC(=O)COc1ccc2c(c1)C(=O)CC(C)(C)O2,1,-0.15% (inactive)
O=[N+]([O-])c1ccc2n[nH]nc2c1,1.02,-2.4% (inactive)
O=C(NCc1ccccn1)NC12CC3CC(CC(C3)C1)C2,1.06,-6.25% (inactive)
CSc1nccc(-c2nn(-c3ccc(C)cc3)ccc2=O)n1,1,-0.05% (inactive)
Cc1ccc(C2=NN3C(C(=O)c4ccccc4)Oc4ccccc4C3C2)cc1 (centres undefined),0.916,8.35% (inactive)
Cc1ccc(CNC(=O)c2cc(-c3ccccc3)nn2Cc2cc(C)no2)cc1,2.26,-126% (active)
CN(CC(=O)NC(c1ccccc1)c1ccccc1)Cc1nc2ccccc2c(=O)[nH]1,2.71,-171% (active)
O=S(=O)(c1ccc2ccccc2c1)N1CCCOC1,1.17,-16.5% (inactive)
CCCc1[nH]nc2c1C(Cc1ccccc1)C(C#N)=C(N)O2 (centres undefined),0.921,7.85% (inactive)
COc1ccc(NC(=O)Nc2ccc3c(c2)C(=O)N([C@H](C)CO)C[C@H](C)[C@@H](CN(C)C(=O)Nc2ccc(OC)cc2)O3)cc1,1.6,-60% (inactive)
CC(=O)Nc1cccc(NC(=O)Nc2ccc(C(C)=O)cc2)c1,1.13,-13.4% (inactive)
CCOc1ccc(NC(=O)CN(C)CC(=O)NC2CCCc3ccccc32)cc1OCC (centres undefined),1.1,-9.8% (inactive)
CCOC(=O)CC1(c2ccccc2)CCOC(C)(C)C1 (centres undefined),0.94,6.05% (inactive)
Cc1ccc(C)c(NS(=O)(=O)c2ccc3[nH]c(=O)oc3c2)c1,0.111,88.9% (inactive)
COC(=O)C1=C(C)NC2=C(C(=O)C(C(=O)OC)C(c3ccc(OC)cc3)C2)C1c1ccccn1 (centres undefined),1.07,-6.6% (inactive)
CCN(Cc1cc2ccccc2[nH]c1=O)S(=O)(=O)c1ccccc1,1.02,-1.85% (inactive)
COc1cccc(NC(=O)NC2CCCc3ccccc32)c1 (centres undefined),2.74,-174% (active)
COc1ccc(Cl)cc1N1C(=O)[C@@H]2C(c3cccc(OC)c3OC)=NO[C@@H]2C1=O,1,0.05% (inactive)
COc1cccc(NC(=O)NCCCSC2CCCCC2)c1,1.68,-67.6% (inactive)
CCOC(=O)c1ccc(N2CCN(c3ccc(F)cc3)CC2)c(NC(=O)Nc2cccc(OC)c2)c1,1.55,-55% (inactive)

Compound,activation factor,"activity change, negative = activation"
O=C(Nc1cccc(Cl)c1)NC1(C(=O)NCc2cccs2)CCCCC1,1.62,-61.7% (inactive)
O=C(Nc1ccc(Cl)cc1)Nc1ccc(N2CCOCC2)cc1,1.17,-16.9% (inactive)
O=C(NCc1cccc2ccccc12)Nc1ccccc1,1.74,-74.1% (inactive)
CCOc1ccc(-n2c(SCC(=O)NCc3ccco3)nc3c(c2=O)SCC3)cc1,0.865,13.5% (inactive)
O=C(CCS(=O)(=O)c1cccc2nonc12)Nc1cccc2c1CCCC2,0.972,2.85% (inactive)
CCNC(=O)C1CCN(S(=O)(=O)c2ccc(F)cc2)CC1,0.998,0.15% (inactive)
Cc1ccccc1NC1=C(Cl)C(=O)OC1OC(C)C (centres undefined),0.976,2.45% (inactive)
Cc1c(C(=O)N2CCN(c3ncccn3)CC2)sc2nc3n(c(=O)c12)CCCC3,1.11,-11.4% (inactive)
CC1(C)CC(=O)C2=C(C1)NC(=O)CC2C(=O)NCc1ccc(F)cc1 (centres undefined),1.3,-29.9% (inactive)
Cc1ccccc1C(=O)/C=C1\NC(=O)CS1,1.05,-5.35% (inactive)
S=C(Nc1cccc(Cl)c1)NC1CC2CCCC(C1)N2C1CCCC1 (centres undefined),1.44,-44.3% (inactive)
CC(O)c1cccc(NC(=O)Nc2cccc(NC(=O)Nc3cccc(C(C)O)c3)c2)c1 (centres undefined),1.89,-88.9% (active)
COc1cc(OC)c2c(-c3cccc(-c4ccc(OC(F)(F)F)cc4)c3)cc(=O)oc2c1,0.834,16.6% (inactive)
S=C(NCCCc1ccccc1)Nc1ccc(Br)cc1,1.72,-71.9% (inactive)
Cc1ccc(S(=O)(=O)NNC(=O)C2CCN(S(=O)(=O)c3ccc(C)cc3)CC2)cc1,0.962,3.85% (inactive)
CCN(CC)CCNC(=O)c1ccc(NC(=O)Nc2cccc3ccccc23)cc1,2.6,-160% (active)
Cc1cccc(NC(=O)NCCc2c[nH]c3ccccc23)c1,1.72,-71.8% (inactive)
O=C(c1cccs1)[C@@H]1[C@@H]2C(=O)N(Cc3ccc4c(c3)OCO4)C(=O)[C@@H]2C2c3ccccc3C=CN21 (some centres undefined),0.569,43.1% (inactive)
CC(C)(C)c1nc(NC(=O)Nc2ccccc2)sc1Br,2.12,-112% (active)
C#CCOCCOCCOCCNc1nc(N2CCN(C(=O)CCCCCCCCCCNC(=O)[C@@H](CCSC)n3cc(CCO)nn3)CC2)nc(N2CCN(C(=O)CCCCCCCCCCNC(=O)[C@H](CCCN=C(N)N)n3cc(C[C@@H](C)CC)nn3)CC2)n1,8.61,-761% (active)
CC(C)OCCCNC(=O)C(=O)NCCCOC(C)C,0.962,3.8% (inactive)

Compound,activation factor,"activity change, negative = activation"
CCS(=O)(=O)Nc1ccc(C(=O)OC)cc1,0.912,8.8% (inactive)
O=C(Nc1ccc(Cl)c(Cl)c1)Nc1cc(S(=O)(=O)N2CCOCC2)ccc1N1CCCC1,2.53,-153% (active)
O=C(Cn1cc(C(=O)C2CC2)c2ccccc21)NCC1CCCO1 (centres undefined),0.944,5.6% (inactive)
Cn1c(=O)c2c(nc(NC3CCCCC3)n2CC(O)COc2ccccc2)n(C)c1=O (centres undefined),1.01,-0.8% (inactive)
O=C(c1cccs1)n1nc(-c2ccccc2)nc1NCc1ccco1,0.857,14.4% (inactive)
O=C(Nc1ccc(Cl)c(Cl)c1)N1CCSCC1,1.13,-13.4% (inactive)
Cc1nn(C)cc1CNC(=O)Nc1ccc(Cl)cc1,1.32,-31.6% (inactive)
O=C(Nc1cc(Cl)cc(Cl)c1)c1cnn2cccnc12,0.974,2.55% (inactive)
CCOC(=O)N1CCN(C(=O)Cn2c(C)cc3ccccc3c2=O)CC1,1.12,-11.8% (inactive)
COc1ccc(CNC(=O)C[C@H]2C[C@H](C(=O)N3CCOCC3)[C@@]3(C)c4[nH]c5cc(CCC(=O)N(C)C)ccc5c4CCN3C2=O)cc1OC,1.08,-8.2% (inactive)
CCOc1ccc(NC(=O)CC(c2ccccc2)c2ccc(F)cc2)cc1 (centres undefined),1.44,-43.6% (inactive)
CC(Sc1nnc(-c2ccco2)o1)C(=O)Nc1ccc(OC(F)F)cc1 (centres undefined),0.893,10.7% (inactive)
C#CCOCCOCCOCCNc1nc(N2CCN(C(=O)CCCCCCCCCCNC(=O)[C@H]([C@@H](C)CC)n3cc(CCCCN=C(N)N)nn3)CC2)nc(N2CCN(C(=O)CCCCCCCCCCNC(=O)[C@H](CCCCN)n3cc(C)nn3)CC2)n1,8.54,-754% (active)
COc1ccc(CN2CCC(n3nccc3NC(=O)CCc3ccccc3)CC2)c(C)c1C,1.6,-60% (inactive)
O=C(c1ccco1)N1CCN(C(=O)C2CCN(S(=O)(=O)c3cnc[nH]3)CC2)CC1,0.909,9.15% (inactive)
CCOc1ccccc1NC(=O)N1CCC(NC(=O)c2cccc(C)c2)CC1,0.98,2% (inactive)
COc1cc(NC(=O)NCC2CCN(Cc3ccccc3C)CC2)cc(OC)c1OC,2.9,-190% (active)
COCC(C)NCc1cccc(OC)c1OC (centres undefined),1.14,-14.2% (inactive)
Cc1ccc2c(c1)N(CCC(=O)NCc1cccs1)C(=O)C(C)O2 (centres undefined),1.03,-2.7% (inactive)
COc1cccc(NC(=S)NC2CC3CCCC(C2)N3CC(C)C)c1 (centres undefined),1.72,-71.5% (inactive)
C[C@H](CO)N1C[C@H](C)[C@@H](CN(C)S(=O)(=O)c2ccccc2)Oc2ccc(NC(=O)NC3CCCCC3)cc2C1=O,2.79,-179% (active)

Compound,activation factor,"activity change, negative = activation"
COc1cccc(NC(=O)Nc2ccc(C(C)(C)C)cc2)c1,2.18,-118% (active)
O=C(Cc1ccccc1)NC(NC(=S)Nc1cc(Cl)ccc1Cl)C(Cl)(Cl)Cl (centres undefined),0.912,8.8% (inactive)
CSc1cccc(NC(=O)NCc2cccc(CNC(=O)Nc3cccc(SC)c3)c2)c1,1.62,-61.9% (inactive)
CSCC[C@H](N)C(=O)NC[C@H]1O[C@@H](n2cnc3c(N)ncnc32)[C@H](O)[C@@H]1O,0.994,0.55% (inactive)
O=C(C[C@H]1C[C@H](C(=O)N2CCCCC2)[C@@]2(CCc3ccccc3)c3[nH]c4ccc(Cl)cc4c3CCN2C1=O)NCc1cccc(C(F)(F)F)c1,1.15,-15% (inactive)
CCC(C)(C)NC(=O)C(c1ccccc1)N(C(=O)c1csnn1)C1CC1 (centres undefined),0.99,1% (inactive)
COC(=O)c1ccc(NC(=O)Nc2cccc(F)c2)cc1,1.97,-97.4% (active)
CCOC(=O)C1=CN(Cc2ccco2)S(=O)(=O)N(CC)C1c1cccc(OC)c1 (centres undefined),1.02,-1.7% (inactive)
COc1ccc(CN2CCC(n3nccc3NC(=O)CCCc3ccccc3)CC2)cc1C,2.4,-140% (active)
C[C@H](CO)N1C[C@H](C)[C@@H](CN(C)S(=O)(=O)c2ccc(F)cc2)Oc2ccc(NC(=O)NC3CCCCC3)cc2C1=O,2.2,-120% (active)
C1CN(c2nc3nonc3n3nnnc23)CCO1,0.972,2.75% (inactive)
CCc1ccc(C(C)NC(=S)NCc2ccc(F)cc2)cc1 (centres undefined),1.11,-10.5% (inactive)
Cc1nn(C)c(C)c1NC(=O)Nc1ccc(Cl)c(Cl)c1,1.62,-62.2% (inactive)
Cc1cc(C)cc(NC(=O)NCc2c(-c3ccccc3)noc2C)c1,2.73,-173% (active)
CCCCNc1nc2c(c(=O)n(C)c(=O)n2C)n1Cc1cccc(OC)c1,1.04,-4.2% (inactive)
CCc1cc(Cn2nc(-c3ccccc3)cc2C(=O)NCc2cccc(Br)c2)on1,2.8,-180% (active)
S=C(Nc1ccc(Cl)cc1)NC1CC2CCC(C1)N2Cc1ccccc1 (centres undefined),1.64,-64% (inactive)
CCCCOC(=O)C1=C(C)NC2=C(C(=O)CCC2)C1c1cc(OC)ccc1OC (centres undefined),1.09,-9.15% (inactive)
Cc1ccc(S(=O)(=O)N(C)C[C@H]2Oc3c(NC(=O)Nc4cccc5ccccc45)cccc3C(=O)N([C@@H](C)CO)C[C@@H]2C)cc1,3.14,-214% (active)
